High-throughput results from PubChem.
ALDH1A1 inh = inhibitors of human aldehyde dehydrogenase 1A1 | AID 1030 | Purified ALDH1A1, NADH fluorescence, propionaldehyde substrate | 220,000 compounds, 7.3% hits | P00352 | Potency, µM (titrated, usually from 75.3 µM), for the others: at the highest dose activity, negative = inhibition, hits mostly inhibitors; active means well fitted inhibition curve with a large enough effect, not every such curve was filed as active; inconclusive means small, poorly fitted or top-dose-only effect, or another doubt; inactive means no such curve, though single readings can be large or run the other way;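 further: potency means the concentration at half of the fitted maximal effect; plate controls were no enzyme wells and a reference inhibitor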
Target sequence (P00352 whole entry, looked up): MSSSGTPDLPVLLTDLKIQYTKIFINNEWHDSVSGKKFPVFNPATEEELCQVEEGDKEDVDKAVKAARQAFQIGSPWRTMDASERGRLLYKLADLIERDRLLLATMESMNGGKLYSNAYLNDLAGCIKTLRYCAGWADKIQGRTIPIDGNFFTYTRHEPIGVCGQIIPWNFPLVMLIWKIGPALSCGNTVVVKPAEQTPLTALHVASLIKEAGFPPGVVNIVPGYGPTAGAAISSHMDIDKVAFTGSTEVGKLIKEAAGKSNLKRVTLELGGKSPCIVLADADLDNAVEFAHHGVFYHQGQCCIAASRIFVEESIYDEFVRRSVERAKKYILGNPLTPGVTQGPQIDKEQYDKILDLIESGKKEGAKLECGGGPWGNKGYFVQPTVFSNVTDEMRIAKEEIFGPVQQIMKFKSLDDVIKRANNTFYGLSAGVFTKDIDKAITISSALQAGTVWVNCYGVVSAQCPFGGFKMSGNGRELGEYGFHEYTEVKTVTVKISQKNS
HPGD block = HPGD (human) dehydrogenase inhibition | 150,000 compounds, 4.3% hits | Potency, µM, inactives show at the top dose activity change, negative = inhibition, actives largely listed as inhibitors | purified HPGD, NADH fluorescence kinetic, PGE2 substrate; active means well fitted inhibition curve with a large enough effect, not every such curve was filed as active; inconclusive means small, poorly fitted or top-dose-only effect, or another doubt; inactive means no such curve, though single readings can be large or run the other way; further: potency means the concentration at half of the fitted maximal effect; on the % scale 0 is the no-effect control and ±100 the full control effect
Target sequence (P15428 whole entry, looked up): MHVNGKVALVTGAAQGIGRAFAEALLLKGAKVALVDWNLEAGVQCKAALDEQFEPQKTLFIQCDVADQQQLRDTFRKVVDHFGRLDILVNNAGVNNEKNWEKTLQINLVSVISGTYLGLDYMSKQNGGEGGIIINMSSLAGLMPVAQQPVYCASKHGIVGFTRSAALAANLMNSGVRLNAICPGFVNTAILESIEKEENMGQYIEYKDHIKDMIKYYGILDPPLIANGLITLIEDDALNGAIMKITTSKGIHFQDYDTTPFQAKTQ
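NADH formation kinetics: reaction with 30 uM PGE2 and 1 mM NAD+ (final), 20 nM enzyme, Tris-HCl pH 8 with Tween 20, after 15 min compound preincubation at room temperature. Fluorescence change, last versus first of five reads.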
HTT ATP protect = cytoprotection in Huntington HTT-Q103 PC12 cell model | PC12 HTT-Q103 induced, cytoprotection, ATP luminescence, 40 h | Potency, µM (titrated, usually from 56.4 µM), for the others: cytoprotection (ATP increase), hits mostly activators | 230,000 compounds, 0.14% hits | AID 1471; further: potency means the concentration at half of the fitted maximal effect; % of control where 0% means no effect; nearly all actives have a fitted effect of over 45% in size
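Readout: ATPlite luminescence (ATP level). Model: stable PC12, inducible Htt exon1 Q103-GFP. Inducer: tebufenozide, 100 nM final. Compounds: dose series. No G418 in medium.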
PNC assembly inh = inhibitors of perinucleolar compartment assembly | AID 2417 | activity change (PNC), negative = inhibition, % at 10 µM | 140,000 compounds, 3.1% hits | PC3M PTB-GFP, PNC prevalence imaging, 16 h; stronger effect = lower value;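 active means readout at or below -70, meaning at least 70% loss of cells showing the perinucleolar compartment, a nuclear body marking cancer cells; inconclusive means readout between -30 and a set limit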;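 further: plate controls were DMSO wells for no effect and camptothecin positive control wells for full effect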
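Read-out is percentage of cells bearing a perinucleolar compartment, from automated 20x imaging of fixed, Hoechst-stained PC3M PTB-GFP cells. Cells were seeded 4 h, then exposed 16 h to compound (23 nl of library stock) in duplicate plates.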
HttQ103 aggreg = mutant huntingtin aggregation inhibition; PC12 HttQ103-GFP aggregates, Acumen cytometry, 40 h; Potency, µM (doses to about 46.1 µM), without a hit: top-dose activity change, negative = inhibition, hits mostly inhibitors; 220,000 compounds, 1.1% hits; AID 1688; further: potency means the concentration at half of the fitted maximal effect; on the % scale 0 is the no-effect control and ±100 the full control effect; nearly all actives have a fitted effect of over 60% in size
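PC12/HTTQ103-GFP, ecdysone-inducible; teb 100 nM; cpd qHTS titration; GFP aggregates read on laser cytometer, Ex 488/Em 500-530 nm.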
CBFb RUNX1 block = inhibitors of human CBF-beta and RUNX1 interaction; Q01196+Q13951; AlphaScreen CBFb-His/RUNX1-biotin binding, biochemical; Potency, µM (top dose mostly 59.8 µM), without a hit: at the top dose activity, negative = inhibition, actives largely listed as inhibitors; 230,000 tested, under 10 active; AID 1477; further: % of control where 0% means no effect
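CBF-beta (His) and RUNX1 (biotin), 30 nM each; 20 min preassociation; + compound, 15 min; + beads 50 ng each (Ni, streptavidin), 90 min; RT; AlphaScreen read.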
* marks the source's active call; other numbers are inactive results; ? = inconclusive; / = no result given; [ ] = another dose, or the depositor's remark. A selection: hits, their analogues and other compounds. The true share with any hit is near 11%. Unless noted, the call rests on the fitted dose curve; in most records, active means well fitted curve in the direction sought with a large enough effect; inconclusive means small, poorly fitted or top-dose-only effect, or another doubt; inactive means no such curve, though single readings can be large; an effect the other way counts as inactive or inconclusive.

SMILES	ALDH1A1 inh	HPGD block	HTT ATP protect	PNC assembly inh	HttQ103 aggreg	CBFb RUNX1 block
O=C(C1=C(O)C(=O)N(CCCN2CCOCC2)C1c1ccncc1)c1cc2ccccc2o1 (centres undefined)	14µM*	-7%	16%[10 µM]	15	24%	-1%
COCCOC(=O)c1[nH]c2c(c1C)C(=O)CC(c1cc(OC)ccc1OC)C2 (centres undefined)	-2%	-5%	0%[10 µM]	-12	-8%	-2%
Cc1ccc(Cn2c(SCC(C)C)nc3c2c(=O)[nH]c(=O)n3C)cc1	28µM*	20µM*	-8%[10 µM]	?	7%	2%
O=C(NC1=NC2CCCCC2N1)c1ccccc1 (centres undefined)	-4%	-5%	-159%[0.074 µM]	?	18%	4%
C/C(=N\NC(=O)C(c1ccccc1)c1ccccc1)c1ccccn1	-3%	-2%	/	-81*	0%	-21%
O=C(CCn1cnc(-c2ccccc2)c1-c1ccccc1)N/N=C/c1ccc(O)cc1	?	-15%	-3%[10 µM]	-6	20%	10%
O=c1cc(-c2cccc(O)c2)oc2c(O)c(O)ccc12	?	3.2µM*	11%[1.9 µM]	/	/	?
Cc1ccc(C(=O)Nc2ccc3c(c2)CCC3)o1	18µM*	22µM*	-47%[10 µM]	25	-28%	4%
CCOCCCNC(=O)C(NC(=O)Cc1cccs1)c1ccc(OC)cc1 (centres undefined)	1%	/	-2%	/	6%	8%
CNc1ccccc(C(=O)/C=C/c2ccccc2OC)c1=O	10µM*	13µM*	/	52	?	14%
O=C(Cc1ccccc1)N1CCN(C(=O)c2ccco2)CC1	20µM*	-3%	-1%[10 µM]	6	2%	-2%
O=C(O)/C=C/c1cn(-c2ccccc2)nc1-c1cc2ccccc2o1	/	/	-5%[10 µM]	/	11%[9.22 µM]	-1%
Oc1oc(-c2cccc3ccccc23)nc1/C=N/c1nccs1	9%	-4%	0%[10 µM]	?	-10%	1%
Cc1ccc(S(=O)(=O)N2CCOCC2)cc1NC(=O)CSc1n[nH]c(N)n1	0%	/	7%	/	21%	-3%
CC(C)(C)C1CCC(=NNS(=O)(=O)c2ccc(Br)cc2)CC1 (centres undefined)	1.4µM*	-5%	25%[10 µM]	-20	?	14%
C=CCSc1nnc(NC(=O)c2cccc(S(=O)(=O)N3CCOCC3)c2)s1	?	3.5µM*	-17%	-28	-16%	-4%
O=C(ON=C1CCN(S(=O)(=O)c2ccccc2)CC1)c1cccc(Cl)c1	-2%	-11%	-9%[10 µM]	-100*	-12%	5%
Cc1noc(C)c1C(=O)N1CCC2(CCCN(C(c3ccccc3)c3ccccc3)C2)CC1	-1%	-9%	9%	/	/	/
O=C(CSc1nc2ccc(Cl)cc2[nH]1)NCc1ccco1	-3%	-6%	-6%[10 µM]	-3	16%[9.22 µM]	1%
CCOc1ccc(C(=O)N/N=C/c2cccc3cccnc23)cc1	-3%	-19%	-64%	15	3.5µM*	?
Cc1nc2ncnn2c(Nc2ccc3c(c2)OCCO3)c1C	/	/	-8%[10 µM]	/	/	/
Cc1noc(C)c1CSc1ccccc1C(=O)N1CCN(c2ccccc2)CC1	?	-14%	44%[10 µM]	-100*	-3%	-7%
CN(C)CCCO[C@H]1[C@H]([C@H](O)CO)O[C@H]2OC(C)(C)O[C@@H]21	/	/	5%[1.9 µM]	/	/	/
CCC1CC=CC2C1C(=O)N(Cc1ccccc1)C2c1cc(C)ccc1F (centres undefined)	/	/	/	/	/	25%
OC[C@H]1O[C@@H](n2cnc3c(NCc4ccccc4)ncnc32)[C@H](O)[C@@H]1O	6%	-5%	-41%[1.9 µM]	/	/	5%[21.7 µM]
SMILES	ALDH1A1 inh	HPGD block	HTT ATP protect	PNC assembly inh	HttQ103 aggreg	CBFb RUNX1 block
Cc1cc(C)n(CC(=O)N/N=C/c2cc([N+](=O)[O-])ccc2O)n1	-7%	?	1%[10 µM]	19	-22%	-5%
COc1ccc(Cl)cc1NC(=O)CN1CCCCCC1	18µM*	/	-44%	/	-11%	-1%
COc1ccc(C(=O)C2CCCN(Cc3c[nH]c4ccccc34)C2)c(OC)c1 (centres undefined)	-14%	/	1%[10 µM]	/	-10%[9.22 µM]	6%
S=C(Nc1cccc(Cl)c1)N1CCN(Cc2ccccc2)CC1	-9%	-12%	20%[10 µM]	-80*	1%	-9%
O=S(=O)(/N=S1/CC=CCN1S(=O)(=O)c1ccccc1)c1ccccc1 (centres undefined)	2µM*	7.9µM*	4%[10 µM]	?	?	-2%
Oc1ccc(-c2nc(-c3ccc(O)c(O)c3)cs2)cc1	11µM*	?	-33%	-101*	16%	-16%
O=Cc1cccc(OC(=O)c2ccc(Cl)cc2Cl)c1	-14%	16µM*	11%	48	5%[9.22 µM]	4%
CC/C=C\C[C@H](O)/C=C/C=C\C/C=C\C/C=C\CCCC(=O)O	4%	-5%	29%	/	/	-1%
CCOc1ccc(NC(=O)CSc2nc3ccccc3c(=O)n2CCNC(C)=O)cc1	-11%	-4%	23%	-107*	15%	6%
CCCC(C(=O)NCC1CCCO1)N(Cc1ccco1)C(=O)CNS(=O)(=O)c1ccccc1 (centres undefined)	11µM*	-1%	19%[10 µM]	49	-11%	-5%
CCOC(=O)C1CCCN(C(=O)c2cc3ncc(Br)cn3n2)C1 (centres undefined)	4%	-29%	1%	7	6%	4%
Cc1ccc2nc(NC(=O)CN(C)S(=O)(=O)c3cccc4nsnc34)sc2c1	3%	-1%	-26%[10 µM]	-122*	-24%	-7%
CC(C)Cc1cc(C(=O)Nc2cc(Cl)ccc2Cl)no1	-5%	14µM*	-2%[10 µM]	7	-18%	/
Cc1cc(NC(=O)CCC2CCCC2)no1	-10%	-9%	6%	?	-7%	0%
Oc1c(Cl)cc(Cl)cc1C=Nc1cc(C(F)(F)F)ccc1N1CCc2ccccc2C1	-3%	/	-15%[10 µM]	/	6%[9.22 µM]	-3%
CC(=O)NCCc1ccc(S(=O)(=O)Nc2cccnc2)cc1	0%	-2%	1%[10 µM]	-82*	-17%	5%
Cc1cc(C)c2nc(SC(C)C#N)cc(C)c2c1 (centres undefined)	-4%	-10%	0.63µM*	15	-16%	?
COc1cccc([C@@H]2Oc3ccc(OC)cc3C(=O)[C@H]2O)c1	0%	-7%	-120%	46	?	3%
CCC1CN2CCC1CC2[C@@H](NC(=S)Nc1cc(C(F)(F)F)cc(C(F)(F)F)c1)c1cccc2ccc(OC)cc12 (some centres undefined)	0%	-9%	-39%	/	/	-5%
